Measurements published in PubChem BioAssay (EPA / NIEHS).
Results filed as inconclusive are left out. Activity calls are given as the source filed them. The calls were made as follows, unless noted: active = hit-call score of the fitted dose curve at least 0.9, where 1 is the maximum; inactive = score below 0.9.

Tests used:
[1] = ATG_NFI_CIS: Attagene CIS-FACTORIAL HepG2 Assay for human Nuclear Factor I (NFI) (AID 2282989); settings: HepG2 cis-regulatory reporter, NFI response element transcription; actives raise or lower the signal
In short: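 Endogenous TF activity in HepG2 cells transiently transfected with cis-element-driven multiplexed reporter units, read 24 h after dosing. Reporter mRNA quantified by RT-PCR, 6-FAM labelling, HpaI digestion and capillary electrophoresis; bidirectional fit versus DMSO.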

[2] = target: Myc proto-oncogene protein (Homo sapiens) (UniProt P01106); assay: ATG_Myc_CIS: Attagene CIS-FACTORIAL HepG2 Assay for human Myelocytomatosis (Myc) Proto-Oncogene Transcription Factor (AID 2282990); settings: HepG2, Attagene cis-reporter transcription factor activity; actives raise or lower the signal
Sequence of Myc proto-oncogene protein (Homo sapiens) (P01106 whole entry, looked up): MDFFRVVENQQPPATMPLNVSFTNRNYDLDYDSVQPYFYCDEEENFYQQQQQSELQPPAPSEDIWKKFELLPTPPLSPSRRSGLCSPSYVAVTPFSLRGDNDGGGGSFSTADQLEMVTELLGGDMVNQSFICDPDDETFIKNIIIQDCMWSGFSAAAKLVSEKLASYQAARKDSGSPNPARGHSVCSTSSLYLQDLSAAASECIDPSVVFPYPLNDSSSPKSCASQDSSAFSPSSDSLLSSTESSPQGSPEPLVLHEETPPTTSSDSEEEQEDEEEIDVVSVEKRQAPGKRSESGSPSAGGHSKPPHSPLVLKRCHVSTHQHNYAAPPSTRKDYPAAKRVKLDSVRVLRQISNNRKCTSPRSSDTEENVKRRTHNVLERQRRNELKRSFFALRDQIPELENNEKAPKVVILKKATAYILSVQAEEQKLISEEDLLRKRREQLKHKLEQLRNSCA
In short: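 Multiplexed cis-reporter transcription in HepG2 cells after 24 h chemical treatment. Reporter mRNA measured by RT-PCR and capillary electrophoresis fluorescence; activity fitted bidirectionally against DMSO control.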

[3] = ATG_NF_kB_CIS: Attagene CIS-FACTORIAL HepG2 Assay for human Nuclear Factor Kappa B (NF-kB) (AID 2282991); settings: HepG2 Attagene cis-factorial NF-kB reporter mRNA; actives raise or lower the signal
In short: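 After 24 h compound incubation, transfected HepG2 cells yield total RNA; reporter cDNA is PCR-amplified, end-labelled with 6-FAM, HpaI-digested and analysed on a genetic analyser. Endogenous factor activity, DMSO-referenced bidirectional fit.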

[4] = ATG_NRF2_ARE_CIS: Attagene CIS-FACTORIAL HepG2 Assay for human Nuclear Factor Erythroid 2 Related Factor 2 (NFR2) response to Antioxidant Response Elements (ARE) (AID 2282992); settings: HepG2 Attagene ARE/NRF2 reporter, transcription factor activity; actives raise or lower the signal
In short: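 Transient MRTU transfection of HepG2; 24 h compound exposure; TriZol RNA, RT with oligo(dT), PCR, 6-FAM primer extension, HpaI cut, CE. Bidirectional fit vs DMSO.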

[5] = ATG_Oct_MLP_CIS: Attagene CIS-FACTORIAL HepG2 Assay for human Octamer-Binding Transcription Factor (Oct) (AID 2282993); settings: HepG2 Attagene cis-factorial Oct reporter, mRNA; actives raise or lower the signal
In short: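 HepG2 cells transiently transfected with cis-element-driven reporter transcription units (endogenous TF activity); 24 h compound exposure. Reporter mRNA quantified by RT-PCR, 6-FAM labelling, HpaI digestion and capillary electrophoresis; bidirectional fit versus DMSO baseline.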

[6] = target: Cellular tumor antigen p53 (Homo sapiens) (UniProt P04637); assay: ATG_p53_CIS: Attagene CIS-FACTORIAL HepG2 Assay for human p53 Transcription Factor (AID 2282994); settings: HepG2 p53 cis-element reporter, Attagene mRNA; actives raise or lower the signal
Sequence of Cellular tumor antigen p53 (Homo sapiens) (P04637 whole entry, looked up): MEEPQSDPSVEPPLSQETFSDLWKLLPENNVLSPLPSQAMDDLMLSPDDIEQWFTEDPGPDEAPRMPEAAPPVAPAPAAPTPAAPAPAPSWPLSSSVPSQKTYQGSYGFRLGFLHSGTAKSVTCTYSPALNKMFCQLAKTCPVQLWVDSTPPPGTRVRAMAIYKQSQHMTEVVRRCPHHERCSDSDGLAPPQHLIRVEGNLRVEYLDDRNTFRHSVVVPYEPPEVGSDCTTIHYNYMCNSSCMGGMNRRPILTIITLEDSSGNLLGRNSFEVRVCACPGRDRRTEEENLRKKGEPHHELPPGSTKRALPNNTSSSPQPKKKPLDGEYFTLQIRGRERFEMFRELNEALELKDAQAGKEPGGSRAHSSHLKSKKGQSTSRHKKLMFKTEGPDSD
In short: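 HepG2, transient MRTU transfection (cis promoter elements, endogenous TFs); 24 h dosing; RNA isolation, RT-PCR, 6-FAM primer extension, HpaI digest, CE fluorescence; bidirectional fit vs DMSO.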

[7] = BSK_3C_TissueFactor: BioMAP Diversity Plus: 3C Assay for Tissue Factor Biomarker Activity (AID 2282997); settings: BioMAP 3C HUVEC, tissue factor biomarker readout; actives raise or lower the signal
In short: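 Primary human umbilical vein endothelial cells in the 3C system were exposed to test chemical for 24 h, then Tissue Factor measured by ELISA. Activity was fitted bidirectionally against DMSO as negative control and baseline.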

[8] = BSK_3C_uPAR: BioMAP Diversity Plus: 3C Assay for Urokinase-type plasminogen activator receptor (uPAR) Biomarker Activity (AID 2282998); settings: BioMAP 3C HUVEC, uPAR biomarker ELISA; actives raise or lower the signal
In short: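 Primary human umbilical vein endothelial cells, 3C system; surface uPAR measured by ELISA 24 h after dosing. Cytotoxicity via SRB total protein in parallel cultures; bidirectional fit against DMSO.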

[9] = BSK_3C_VCAM1: BioMAP Diversity Plus: 3C Assay for Vascular cell adhesion molecule 1 (VCAM1) Biomarker Activity (AID 2282999); settings: BioMAP 3C HUVEC, VCAM1 ELISA, cytokine-stimulated; actives raise or lower the signal
In short: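 Human umbilical vein endothelial cells were dosed with compound for 24 h, after which cell-surface VCAM-1 was quantified by ELISA. Bidirectional curve fitting used DMSO as negative control and activity baseline.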

[10] = BSK_4H_Eotaxin3: BioMAP Diversity Plus: 4H Assay for Eotaxin 3 Biomarker Activity (AID 2283000); settings: primary human endothelial cells (HUVEC); actives raise or lower the signal
In short: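 HUVEC, 24 h post-dose, ELISA for Eotaxin-3/CCL26. Gain or loss of signal fitted bidirectionally vs DMSO baseline.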

[11] = read-out: Intercellular Adhesion Molecule 1 (ICAM1), ICAM1 (gene 3383); assay: BSK_3C_ICAM1: BioMAP Diversity Plus: 3C Assay for Intercellular Adhesion Molecule 1 (ICAM1) Biomarker Activity (AID 2283003); settings: primary human endothelial cells (HUVEC); actives raise or lower the signal
In short: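 Primary human umbilical vein endothelial cells in the BioMAP 3C system were exposed to chemicals for 24 h, then ICAM-1 was quantified by ELISA. Activity was fitted bidirectionally against the DMSO negative control baseline.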

[12] = target: human Retinoic Acid Receptor beta (RARb), RARB (gene 5915) (UniProt P10826); assay: ATG_RARb_TRANS: Attagene TRANS-FACTORIAL HepG2 Assay for human Retinoic Acid Receptor beta (AID 2283004; active = hit-call score of the fitted dose curve at least 0.9, where 1 is the maximum)
Sequence of human Retinoic Acid Receptor beta (RARb), RARB (gene 5915) (P10826 whole entry, looked up, the tested form may be a part): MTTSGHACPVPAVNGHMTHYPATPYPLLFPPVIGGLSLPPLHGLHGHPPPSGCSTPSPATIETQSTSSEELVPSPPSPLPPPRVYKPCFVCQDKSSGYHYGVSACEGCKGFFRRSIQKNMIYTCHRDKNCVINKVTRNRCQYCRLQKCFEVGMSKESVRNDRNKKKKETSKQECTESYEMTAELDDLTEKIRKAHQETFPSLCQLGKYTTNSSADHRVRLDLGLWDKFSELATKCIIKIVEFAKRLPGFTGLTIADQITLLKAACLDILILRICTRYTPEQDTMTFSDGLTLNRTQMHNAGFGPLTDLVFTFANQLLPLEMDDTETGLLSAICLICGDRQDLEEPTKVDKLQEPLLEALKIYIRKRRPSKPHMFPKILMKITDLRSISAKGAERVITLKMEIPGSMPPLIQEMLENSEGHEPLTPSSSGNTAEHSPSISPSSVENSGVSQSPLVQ
In short: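 HepG2 cells transiently transfected with multiplexed GAL4-UAS reporter units expressing chimeric NR–Gal4 fusions; 24 h compound exposure. Reporter mRNA quantified by RT-PCR, 6-FAM labelling, HpaI digestion and capillary electrophoresis; gain-of-signal fitted against DMSO baseline.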

[13] = target: Retinoic acid receptor alpha (Homo sapiens) (UniProt P10276); assay: ATG_RARa_TRANS: Attagene TRANS-FACTORIAL HepG2 Assay for human Retinoic Acid Receptor alpha (RARa) (AID 2283005; active = hit-call score of the fitted dose curve at least 0.9, where 1 is the maximum)
Sequence of Retinoic acid receptor alpha (Homo sapiens) (P10276 whole entry, looked up, the tested form may be a part): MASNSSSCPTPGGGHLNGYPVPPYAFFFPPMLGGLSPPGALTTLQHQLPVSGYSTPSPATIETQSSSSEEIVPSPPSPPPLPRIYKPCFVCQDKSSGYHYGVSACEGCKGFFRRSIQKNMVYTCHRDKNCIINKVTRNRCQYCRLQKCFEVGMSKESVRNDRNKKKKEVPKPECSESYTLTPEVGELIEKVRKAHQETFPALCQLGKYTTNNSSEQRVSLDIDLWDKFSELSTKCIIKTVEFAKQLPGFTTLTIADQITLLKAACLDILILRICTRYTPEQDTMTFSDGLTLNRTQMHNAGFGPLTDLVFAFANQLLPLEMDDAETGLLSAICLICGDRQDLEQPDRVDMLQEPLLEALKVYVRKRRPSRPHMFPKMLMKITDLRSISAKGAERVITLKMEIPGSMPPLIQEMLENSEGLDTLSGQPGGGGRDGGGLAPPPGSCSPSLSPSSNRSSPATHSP
In short: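 HepG2 cells transiently transfected with multiple reporter units expressing chimeric RARα-GAL4 fusion, with GAL4-UAS-driven reporters. After 24 h compound exposure, reporter mRNA induction quantified by RT-PCR and capillary electrophoresis with fluorescent labeling; gain-of-signal fitted relative to DMSO control.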

[14] = target: Nuclear receptor subfamily 1 group I member 2 (Homo sapiens) (UniProt O75469); assay: ATG_PXR_TRANS: Attagene TRANS-FACTORIAL HepG2 Assay for human Pregnane X Receptor (PXR) (AID 2283008; active = hit-call score of the fitted dose curve at least 0.9, where 1 is the maximum)
Sequence of Nuclear receptor subfamily 1 group I member 2 (Homo sapiens) (O75469 whole entry, looked up, the tested form may be a part): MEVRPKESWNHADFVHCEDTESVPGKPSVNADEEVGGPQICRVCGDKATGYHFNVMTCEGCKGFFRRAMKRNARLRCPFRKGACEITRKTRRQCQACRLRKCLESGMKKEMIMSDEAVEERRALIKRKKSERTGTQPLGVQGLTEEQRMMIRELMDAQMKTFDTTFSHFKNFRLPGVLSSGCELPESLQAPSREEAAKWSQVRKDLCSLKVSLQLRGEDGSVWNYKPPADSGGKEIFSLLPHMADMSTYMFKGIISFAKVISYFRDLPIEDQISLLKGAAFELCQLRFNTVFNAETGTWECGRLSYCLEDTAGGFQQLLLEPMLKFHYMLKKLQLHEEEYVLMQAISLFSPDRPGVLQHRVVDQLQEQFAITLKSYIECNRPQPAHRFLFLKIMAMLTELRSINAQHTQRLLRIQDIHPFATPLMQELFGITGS
In short: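 Read-out is fluorescence of labelled reporter cDNA fragments separated by capillary electrophoresis after RT-PCR and HpaI digestion. Source: HepG2 cells carrying PXR-GAL4/UAS reporter constructs, treated 24 h; activity fitted upward relative to DMSO.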

[15] = target: human Retinoic Acid Receptor gamma (RARg), RARG (gene 5916) (UniProt P13631); assay: ATG_RARg_TRANS: Attagene TRANS-FACTORIAL HepG2 Assay for human Retinoic Acid Receptor gamma (RARg) (AID 2283009; active = hit-call score of the fitted dose curve at least 0.9, where 1 is the maximum)
Sequence of human Retinoic Acid Receptor gamma (RARg), RARG (gene 5916) (P13631 whole entry, looked up, the tested form may be a part): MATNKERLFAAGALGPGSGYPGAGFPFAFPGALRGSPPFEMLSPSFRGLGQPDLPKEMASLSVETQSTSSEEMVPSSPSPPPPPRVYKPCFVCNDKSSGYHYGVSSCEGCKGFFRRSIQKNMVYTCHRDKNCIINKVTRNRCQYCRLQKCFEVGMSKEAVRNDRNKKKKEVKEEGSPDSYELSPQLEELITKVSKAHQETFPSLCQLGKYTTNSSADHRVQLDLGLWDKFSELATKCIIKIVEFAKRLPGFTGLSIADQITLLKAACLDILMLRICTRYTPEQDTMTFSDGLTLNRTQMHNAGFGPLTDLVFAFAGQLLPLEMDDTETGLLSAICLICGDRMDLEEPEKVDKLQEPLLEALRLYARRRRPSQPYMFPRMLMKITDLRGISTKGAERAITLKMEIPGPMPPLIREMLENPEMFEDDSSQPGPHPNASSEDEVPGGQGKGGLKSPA
In short: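 HepG2 cells transiently transfected with multiplexed reporter units expressing chimeric RARg-GAL4 and GAL4-UAS-driven reporters; 24 h compound exposure. Reporter mRNA quantified by RT-PCR with fluorescent labelling and capillary electrophoresis; gain-of-signal fitted relative to DMSO baseline.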

[16] = target: human RAR-related Orphan Receptor beta (RORb), RORB (gene 6096) (UniProt Q92753); assay: ATG_RORb_TRANS: Attagene TRANS-FACTORIAL HepG2 Assay for human RAR-related Orphan Receptor beta (RORb) (AID 2283010; active = hit-call score of the fitted dose curve at least 0.9, where 1 is the maximum)
Sequence of human RAR-related Orphan Receptor beta (RORb), RORB (gene 6096) (Q92753 whole entry, looked up, the tested form may be a part): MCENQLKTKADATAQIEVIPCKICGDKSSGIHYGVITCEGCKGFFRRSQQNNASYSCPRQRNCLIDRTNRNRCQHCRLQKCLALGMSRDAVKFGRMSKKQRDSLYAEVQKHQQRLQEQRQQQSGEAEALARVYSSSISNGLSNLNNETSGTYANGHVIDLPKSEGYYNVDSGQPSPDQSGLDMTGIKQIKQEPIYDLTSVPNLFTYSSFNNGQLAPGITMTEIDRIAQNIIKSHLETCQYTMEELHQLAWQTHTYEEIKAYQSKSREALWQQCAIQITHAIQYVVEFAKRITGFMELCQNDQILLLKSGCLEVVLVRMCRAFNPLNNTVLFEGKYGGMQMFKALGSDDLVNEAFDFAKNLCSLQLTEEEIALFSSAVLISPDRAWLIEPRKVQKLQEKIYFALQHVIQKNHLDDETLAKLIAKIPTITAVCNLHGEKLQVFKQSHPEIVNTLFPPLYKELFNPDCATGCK
In short: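 HepG2 cells were transiently transfected with multiplexed GAL4-UAS reporter units expressing chimeric nuclear receptor–GAL4 proteins, then dosed for 24 h. Reporter mRNA was quantified by RT-PCR with fluorescent labelling and capillary electrophoresis; gain of signal was fitted relative to DMSO.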

[17] = target: Peroxisome proliferator-activated receptor gamma (Homo sapiens) (UniProt P37231); assay: ATG_PPARg_TRANS: Attagene TRANS-FACTORIAL HepG2 Assay for human Peroxisome Proliferator-activated Receptor-gamma (PPARg) (AID 2283007; active = hit-call score of the fitted dose curve at least 0.9, where 1 is the maximum)
Sequence of Peroxisome proliferator-activated receptor gamma (Homo sapiens) (P37231 whole entry, looked up, the tested form may be a part): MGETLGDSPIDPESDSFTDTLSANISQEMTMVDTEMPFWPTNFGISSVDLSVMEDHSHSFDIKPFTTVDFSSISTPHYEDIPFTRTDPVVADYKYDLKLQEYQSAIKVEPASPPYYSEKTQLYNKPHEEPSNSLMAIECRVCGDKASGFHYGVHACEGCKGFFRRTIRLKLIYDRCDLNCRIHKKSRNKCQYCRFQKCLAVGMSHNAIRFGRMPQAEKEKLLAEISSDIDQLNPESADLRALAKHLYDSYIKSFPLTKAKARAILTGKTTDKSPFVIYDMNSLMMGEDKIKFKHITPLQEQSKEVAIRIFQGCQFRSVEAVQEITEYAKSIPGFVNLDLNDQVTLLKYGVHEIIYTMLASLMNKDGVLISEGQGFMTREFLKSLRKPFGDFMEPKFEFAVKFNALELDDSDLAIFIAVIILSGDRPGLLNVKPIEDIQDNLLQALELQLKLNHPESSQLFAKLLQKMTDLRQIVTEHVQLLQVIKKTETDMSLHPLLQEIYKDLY
In short: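 Liver-derived HepG2 cells expressing an exogenous NR-Gal4 chimera alongside GAL4-UAS reporter genes; 24 h exposure. Fluorescence of reporter RT-PCR products, separated by capillary electrophoresis, gives mRNA induction relative to DMSO.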

[18] = BSK_3C_Proliferation: Cell Proliferation Assessment in the BioMAP Diversity Plus: 3C Assay (AID 2283006); settings: primary human endothelial cells (HUVEC)
In short: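 Human umbilical vein endothelial cells were grown sub-confluent and exposed to chemical for 48 h, then fixed with 10% TCA and stained with 0.1% sulforhodamine B; absorbance at 560 nm gave relative cell number, fitted bidirectionally against DMSO baseline.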

[19] = target: human Peroxisome Proliferator-activated Receptor delta (PPARd), PPARD (gene 5467) (UniProt Q03181); assay: ATG_PPARd_TRANS: Attagene TRANS-FACTORIAL HepG2 Assay for human Peroxisome Proliferator-activated Receptor delta (PPARd) (AID 2283002; active = hit-call score of the fitted dose curve at least 0.9, where 1 is the maximum)
Sequence of human Peroxisome Proliferator-activated Receptor delta (PPARd), PPARD (gene 5467) (Q03181 whole entry, looked up, the tested form may be a part): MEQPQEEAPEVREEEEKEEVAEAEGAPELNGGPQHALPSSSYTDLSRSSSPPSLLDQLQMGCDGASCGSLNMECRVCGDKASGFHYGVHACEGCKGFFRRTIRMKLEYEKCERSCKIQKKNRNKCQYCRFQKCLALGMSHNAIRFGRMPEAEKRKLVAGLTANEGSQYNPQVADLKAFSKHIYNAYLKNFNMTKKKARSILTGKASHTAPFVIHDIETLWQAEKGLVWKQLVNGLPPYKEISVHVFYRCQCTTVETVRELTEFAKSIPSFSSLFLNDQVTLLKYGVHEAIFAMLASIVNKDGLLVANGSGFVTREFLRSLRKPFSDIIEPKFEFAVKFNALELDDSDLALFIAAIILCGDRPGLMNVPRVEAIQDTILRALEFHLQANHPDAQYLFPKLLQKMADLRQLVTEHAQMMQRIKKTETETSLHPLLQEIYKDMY
In short: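 Multiplexed trans-activation format: HepG2 liver cells expressing exogenous NR-Gal4 chimeras and GAL4-UAS reporters were exposed for 24 h. Reporter mRNA was detected by RT-PCR with capillary electrophoresis fluorescence; activity fitted as gain of signal relative to DMSO.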

[20] = target: human Peroxisome Proliferator-activated Receptor alpha (PPARa), PPARA (gene 5465) (UniProt Q07869); assay: ATG_PPARa_TRANS: Attagene TRANS-FACTORIAL HepG2 Assay for human Peroxisome Proliferator-activated Receptor alpha (PPARa) (AID 2283001; active = hit-call score of the fitted dose curve at least 0.9, where 1 is the maximum;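 as to AC50: potency for gain of reporter signal over DMSO so agonist or activator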)
Sequence of human Peroxisome Proliferator-activated Receptor alpha (PPARa), PPARA (gene 5465) (Q07869 whole entry, looked up, the tested form may be a part): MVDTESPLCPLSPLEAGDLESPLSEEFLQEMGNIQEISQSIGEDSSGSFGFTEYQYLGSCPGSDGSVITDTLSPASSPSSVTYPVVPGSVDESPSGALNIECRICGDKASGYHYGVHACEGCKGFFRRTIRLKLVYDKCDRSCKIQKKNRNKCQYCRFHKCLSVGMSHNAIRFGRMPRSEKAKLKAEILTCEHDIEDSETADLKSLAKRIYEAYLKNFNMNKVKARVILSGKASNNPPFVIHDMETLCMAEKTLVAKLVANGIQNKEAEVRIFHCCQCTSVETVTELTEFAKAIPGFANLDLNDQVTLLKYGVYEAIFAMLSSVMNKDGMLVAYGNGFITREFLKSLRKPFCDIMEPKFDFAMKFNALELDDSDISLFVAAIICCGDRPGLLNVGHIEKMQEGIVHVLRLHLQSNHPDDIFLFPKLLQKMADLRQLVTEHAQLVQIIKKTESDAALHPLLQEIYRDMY
In short: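 HepG2 cells transiently transfected with multiplexed GAL4-UAS reporter units and chimeric NR-Gal4 constructs were dosed for 24 h. Reporter mRNA was measured by RT-PCR with fluorescent labelling and capillary electrophoresis; gain of signal fitted against DMSO.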

Measured: AC50

COc1ccc(CCN2CCC(Nc3nc4ccccc4n3Cc3ccc(F)cc3)CC2)cc1
active: [4] 1.99 µM | [8] 5 µM | [10] 5 µM
not listed: [17] | [18] | [19] | [20]
inactive: all other assays above

O=C(O)CCCCCCCCC(=O)O
inactive: [1] | [2] | [3] | [4] | [5] | [6]

CSCCC=O
active: [17] 56.3 µM | [14] 10.6 µM
not listed: [12] | [13] | [15] | [18] | [19] | [20]
inactive: all other assays above

C[C@@H]1CCN(C(=O)[C@H](CCCN=C(N)N)NS(=O)(=O)c2cccc3c2NC[C@H](C)C3)[C@@H](C(=O)O)C1
not listed: [13] | [14] | [16] | [19] | [20]
inactive: all other assays above

CCN(CC)C(=O)N(CC)CC
not listed: [14] | [16] | [17] | [20]
inactive: all other assays above

CN(C)C(=S)SC(=S)N(C)C
active: [4] 22.9 µM | [8] 31.8 µM | [9] 19.9 µM | [10] 31.4 µM | [17] 20.9 µM
not listed: [12] | [13] | [15] | [18]
inactive: all other assays above

Oc1c(Cl)cc(Cl)c(Cl)c1Cc1c(O)c(Cl)cc(Cl)c1Cl
inactive: [1] | [3] | [12] | [13] | [15]
active: [2] 4.41 µM | [4] 3.04 µM | [5] 1.3 µM | [6] 11.1 µM | [7] 18.5 µM | [8] 1.23 µM | [9] 20 µM | [10] 10.8 µM | [20] 11.1 µM | [11] 27.1 µM | [14] 5.79 µM

O=P(O)(O)O
inactive: [1] | [2] | [3] | [4] | [5]

CN(C)C(=O)Nc1ccc(Oc2ccc(Cl)cc2)cc1
active: [4] 61.4 µM | [8] 2.32 µM | [17] 17.4 µM | [14] 26.6 µM
not listed: [12] | [13] | [15] | [16] | [18] | [19]
inactive: all other assays above

CCCCCCC(CO)CCCC (stereo unspecified)
not listed: [12] | [16] | [18]
inactive: all other assays above

CCCCN(CCCC)C(=O)N(CCCC)CCCC
inactive: [5] | [20] | [19] | [15]
active: [1] 60.3 µM | [2] 48.7 µM | [3] 52.8 µM | [4] 61.6 µM | [6] 33.4 µM | [7] 6.23 µM | [8] 10.7 µM | [9] 8.82 µM | [10] 9.73 µM | [11] 10.7 µM | [17] 15.9 µM | [14] 0.445 µM

Cc1cc(CCC(=O)OCCOCCOCCOC(=O)CCc2cc(C)c(O)c(C(C)(C)C)c2)cc(C(C)(C)C)c1O
active: [4] 23.4 µM | [8] 17.8 µM | [17] 24.2 µM
not listed: [14] | [16] | [18] | [19]
inactive: all other assays above

CCCCCC(C=O)=Cc1ccccc1
active: [4] 100 µM | [6] 164 µM | [7] 31.7 µM | [8] 31.5 µM | [9] 33.1 µM | [10] 31 µM | [20] 27.5 µM | [11] 30.9 µM | [17] 27.6 µM
inactive: [1] | [2] | [3] | [5] | [19] | [15]

CC(CN=Cc1ccccc1O)N=Cc1ccccc1O (stereo unspecified)
active: [3] 63.6 µM | [4] 69.5 µM | [17] 72.2 µM
not listed: [13] | [14] | [15] | [16] | [18] | [19]
inactive: all other assays above

C1=CC2C3C=CC(C3)C2C1 (stereo unspecified)
not listed: [12] | [16] | [18] | [19] | [20]
inactive: all other assays above

CC(C)(C)CC(C)(C)c1ccc(OCCOCC[N+](C)(C)Cc2ccccc2)cc1
active: [4] 6.71 µM | [6] 8.35 µM | [7] 7.26 µM | [8] 5 µM | [9] 7.65 µM | [10] 7.69 µM | [20] 14.4 µM | [11] 8.87 µM
inactive: [1] | [2] | [3] | [5] | [19] | [12] | [17]
